What all share (assay): DAPPL (digital affinity profiling via proximity ligation, sequencing); 10 mM Tris-HCl pH 7.5, 50 mM NaCl, 1 mM DTT, 4% glycerol, room temperature, 30 min; GST-TFs on glutathione beads, 16-mer random dsDNA library, 0.1% formaldehyde crosslink after washing; high values mean tight binding
The target of one assay is T1, FEV (Homo sapiens, UniProt Q99581 1-238).
T1 sequence: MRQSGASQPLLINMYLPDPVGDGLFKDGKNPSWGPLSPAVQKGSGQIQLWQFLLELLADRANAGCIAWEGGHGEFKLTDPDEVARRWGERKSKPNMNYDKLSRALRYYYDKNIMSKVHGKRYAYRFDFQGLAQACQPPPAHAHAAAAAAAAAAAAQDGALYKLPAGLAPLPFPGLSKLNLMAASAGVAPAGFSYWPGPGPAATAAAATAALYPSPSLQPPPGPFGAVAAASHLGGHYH
Conditions: protein: recombinant; tags: N-terminal GST; dsDNA, one strand shown. The method, boiled down:
(§1)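 A tag-only sample was pooled with DNA-barcoded human transcription factors that had been expressed in yeast as GST fusions and captured on glutathione beads. The pools were incubated for 30 min at room temperature with 200 nmole of a random double-stranded 16-mer DNA library in Tris/NaCl/DTT/glycerol buffer, then washed, crosslinked with 0.1% formaldehyde, proximity-ligated (BsaI/T4 ligase, 1 h, 37 °C), PCR-amplified and sequenced on an Illumina NextSeq500. Binding signal is each hexamer's read frequency for a factor divided by its frequency for the tag-only sample.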

The next assay has as its target ETV5 (Homo sapiens, UniProt P41161 1-510). Conditions: protein: recombinant; tags: N-terminal GST; dsDNA, one strand shown. The method, boiled down:
as §1

The target in a further assay is HSF1 (Homo sapiens, UniProt Q00613 1-529). Particulars: protein: recombinant; tags: N-terminal GST; chain copies: 3; dsDNA, one strand shown. The procedure, abridged:
as §1

The target of another assay is T2, SPIC (Homo sapiens, UniProt Q8N5J4 1-248).
T2 sequence: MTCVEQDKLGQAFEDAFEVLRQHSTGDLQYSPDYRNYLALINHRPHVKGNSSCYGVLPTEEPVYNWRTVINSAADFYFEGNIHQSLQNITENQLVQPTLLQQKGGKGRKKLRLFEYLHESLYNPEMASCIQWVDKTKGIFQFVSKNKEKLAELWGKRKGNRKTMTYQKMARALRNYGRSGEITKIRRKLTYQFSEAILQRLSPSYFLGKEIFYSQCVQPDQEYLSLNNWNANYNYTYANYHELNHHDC
Conditions: protein: recombinant; tags: N-terminal GST; dsDNA, one strand shown. The method, boiled down: as §1

The target in another assay is ELF4 (Homo sapiens, UniProt Q99607 1-663). Conditions: protein: recombinant; tags: N-terminal GST; dsDNA, one strand shown. The method, boiled down: as §1
ELF4, sequence (Q99607 whole entry): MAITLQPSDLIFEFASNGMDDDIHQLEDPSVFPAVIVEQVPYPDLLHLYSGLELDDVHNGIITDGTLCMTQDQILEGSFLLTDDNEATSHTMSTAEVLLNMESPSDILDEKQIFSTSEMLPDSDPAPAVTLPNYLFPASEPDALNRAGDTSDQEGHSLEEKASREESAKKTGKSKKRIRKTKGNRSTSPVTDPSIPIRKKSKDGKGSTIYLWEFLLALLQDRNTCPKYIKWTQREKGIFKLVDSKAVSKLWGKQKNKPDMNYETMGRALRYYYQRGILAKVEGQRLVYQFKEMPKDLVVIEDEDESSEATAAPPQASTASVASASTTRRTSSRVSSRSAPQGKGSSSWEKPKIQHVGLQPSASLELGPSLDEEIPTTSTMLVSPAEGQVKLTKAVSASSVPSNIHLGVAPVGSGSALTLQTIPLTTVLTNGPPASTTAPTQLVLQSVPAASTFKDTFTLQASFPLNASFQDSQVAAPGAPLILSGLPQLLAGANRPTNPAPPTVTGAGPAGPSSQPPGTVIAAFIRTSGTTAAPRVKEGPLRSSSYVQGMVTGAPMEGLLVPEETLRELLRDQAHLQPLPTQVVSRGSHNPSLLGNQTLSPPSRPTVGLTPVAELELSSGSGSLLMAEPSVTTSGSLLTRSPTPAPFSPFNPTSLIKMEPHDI
A further assay addresses T3, ELK4 (Homo sapiens, UniProt P28324-2 1-405).
T3 sequence: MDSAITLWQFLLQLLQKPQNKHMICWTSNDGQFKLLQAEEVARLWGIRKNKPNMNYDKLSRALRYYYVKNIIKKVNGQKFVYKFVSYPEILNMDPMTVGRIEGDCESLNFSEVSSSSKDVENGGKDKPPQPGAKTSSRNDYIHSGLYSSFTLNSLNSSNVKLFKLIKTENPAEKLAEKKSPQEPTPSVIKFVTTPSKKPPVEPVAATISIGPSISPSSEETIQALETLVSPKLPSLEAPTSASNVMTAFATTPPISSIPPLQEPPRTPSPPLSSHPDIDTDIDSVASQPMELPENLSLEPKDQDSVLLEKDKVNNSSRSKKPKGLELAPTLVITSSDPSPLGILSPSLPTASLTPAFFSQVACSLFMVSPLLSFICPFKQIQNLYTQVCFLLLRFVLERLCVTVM
Particulars: protein: recombinant; tags: N-terminal GST; dsDNA, one strand shown. The method, boiled down:
as §1

For a further assay, the target named is T4, ETV2 (Homo sapiens, UniProt O00321 1-342).
T4 sequence: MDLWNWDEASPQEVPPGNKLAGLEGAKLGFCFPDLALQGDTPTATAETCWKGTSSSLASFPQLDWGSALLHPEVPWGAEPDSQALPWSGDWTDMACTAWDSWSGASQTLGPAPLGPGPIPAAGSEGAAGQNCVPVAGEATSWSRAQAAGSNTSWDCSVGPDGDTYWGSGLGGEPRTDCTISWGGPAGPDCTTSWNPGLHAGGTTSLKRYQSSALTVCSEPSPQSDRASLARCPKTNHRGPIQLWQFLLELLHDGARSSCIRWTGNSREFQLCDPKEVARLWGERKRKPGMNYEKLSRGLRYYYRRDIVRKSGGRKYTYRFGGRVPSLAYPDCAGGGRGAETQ
Conditions: protein: recombinant; tags: N-terminal GST; dsDNA, one strand shown. The procedure, abridged: as §1

The next assay addresses T5, ELF3 (Homo sapiens, UniProt P78545 1-371).
T5 sequence: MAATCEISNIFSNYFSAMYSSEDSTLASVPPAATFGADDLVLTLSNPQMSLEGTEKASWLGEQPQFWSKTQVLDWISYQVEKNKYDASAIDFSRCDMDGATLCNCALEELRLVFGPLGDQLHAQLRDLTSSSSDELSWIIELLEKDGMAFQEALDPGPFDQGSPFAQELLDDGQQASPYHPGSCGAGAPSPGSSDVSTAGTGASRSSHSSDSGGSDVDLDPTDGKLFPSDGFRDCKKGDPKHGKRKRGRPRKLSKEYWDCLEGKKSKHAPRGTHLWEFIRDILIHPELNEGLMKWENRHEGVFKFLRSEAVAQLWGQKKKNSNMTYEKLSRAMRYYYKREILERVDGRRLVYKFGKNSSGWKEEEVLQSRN
Particulars: protein: recombinant; tags: N-terminal GST; dsDNA, one strand shown. The procedure, abridged:
as §1

A further assay concerns the target CRX (Homo sapiens, UniProt O43186 1-299). Conditions: protein: recombinant; tags: N-terminal GST; dsDNA, one strand shown. The method, boiled down:
as §1

A further assay concerns the target ETV1 (Homo sapiens, UniProt P50549 1-477). Conditions: protein: recombinant; tags: N-terminal GST; dsDNA, one strand shown. The method, boiled down: as §1
Another assay concerns the target T6, ERF (Homo sapiens, UniProt P50548 1-548).
T6 sequence: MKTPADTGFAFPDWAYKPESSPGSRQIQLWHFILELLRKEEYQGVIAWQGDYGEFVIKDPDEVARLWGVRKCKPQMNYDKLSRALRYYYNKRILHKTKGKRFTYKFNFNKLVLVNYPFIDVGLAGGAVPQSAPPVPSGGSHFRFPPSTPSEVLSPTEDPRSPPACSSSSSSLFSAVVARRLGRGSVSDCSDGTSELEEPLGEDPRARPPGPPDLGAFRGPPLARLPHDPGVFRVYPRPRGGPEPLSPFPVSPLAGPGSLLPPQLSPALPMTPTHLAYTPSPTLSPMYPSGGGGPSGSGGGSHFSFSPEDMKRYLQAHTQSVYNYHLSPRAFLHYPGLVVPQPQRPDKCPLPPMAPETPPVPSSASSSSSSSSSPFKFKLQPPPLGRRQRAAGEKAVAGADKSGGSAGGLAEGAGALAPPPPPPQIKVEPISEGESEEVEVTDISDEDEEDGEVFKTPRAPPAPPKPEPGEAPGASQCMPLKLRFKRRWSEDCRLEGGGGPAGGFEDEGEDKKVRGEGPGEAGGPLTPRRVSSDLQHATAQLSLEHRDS
Particulars: protein: recombinant; tags: N-terminal GST; dsDNA, one strand shown. The procedure, abridged:
as §1

In a further assay the target is T7, ETV3L (Homo sapiens, UniProt Q6ZN32 1-361).
T7 sequence: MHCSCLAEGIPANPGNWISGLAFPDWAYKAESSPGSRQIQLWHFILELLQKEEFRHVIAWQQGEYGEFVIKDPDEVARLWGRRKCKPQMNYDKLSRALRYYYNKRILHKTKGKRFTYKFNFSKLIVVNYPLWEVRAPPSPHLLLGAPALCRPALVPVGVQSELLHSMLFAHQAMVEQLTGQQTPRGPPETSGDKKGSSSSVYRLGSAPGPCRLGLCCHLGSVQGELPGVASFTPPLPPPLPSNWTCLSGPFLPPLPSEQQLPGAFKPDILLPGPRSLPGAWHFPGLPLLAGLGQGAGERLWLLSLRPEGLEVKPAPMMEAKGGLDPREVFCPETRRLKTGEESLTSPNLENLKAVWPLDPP
Particulars: protein: recombinant; tags: N-terminal GST; dsDNA, one strand shown. The procedure, abridged:
as §1

The next assay concerns the target T8, ETS2 (Homo sapiens, UniProt P15036 1-469).
T8 sequence: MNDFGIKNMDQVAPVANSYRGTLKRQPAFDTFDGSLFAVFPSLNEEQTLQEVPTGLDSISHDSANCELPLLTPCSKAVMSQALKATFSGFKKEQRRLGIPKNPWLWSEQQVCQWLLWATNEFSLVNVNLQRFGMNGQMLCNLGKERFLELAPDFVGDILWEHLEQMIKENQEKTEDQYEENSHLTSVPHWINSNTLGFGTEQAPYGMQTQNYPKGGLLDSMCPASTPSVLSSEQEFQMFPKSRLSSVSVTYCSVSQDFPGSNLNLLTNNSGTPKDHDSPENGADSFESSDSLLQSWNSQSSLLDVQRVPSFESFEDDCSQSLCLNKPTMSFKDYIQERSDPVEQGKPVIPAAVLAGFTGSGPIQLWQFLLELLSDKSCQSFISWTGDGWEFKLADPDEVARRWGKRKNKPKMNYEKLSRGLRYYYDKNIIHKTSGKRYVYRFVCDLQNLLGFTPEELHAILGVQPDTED
Particulars: protein: recombinant; tags: N-terminal GST; dsDNA, one strand shown. The method, boiled down:
as §1

The target in a further assay is T9, SPDEF (Homo sapiens, UniProt O95238 1-335).
T9 sequence: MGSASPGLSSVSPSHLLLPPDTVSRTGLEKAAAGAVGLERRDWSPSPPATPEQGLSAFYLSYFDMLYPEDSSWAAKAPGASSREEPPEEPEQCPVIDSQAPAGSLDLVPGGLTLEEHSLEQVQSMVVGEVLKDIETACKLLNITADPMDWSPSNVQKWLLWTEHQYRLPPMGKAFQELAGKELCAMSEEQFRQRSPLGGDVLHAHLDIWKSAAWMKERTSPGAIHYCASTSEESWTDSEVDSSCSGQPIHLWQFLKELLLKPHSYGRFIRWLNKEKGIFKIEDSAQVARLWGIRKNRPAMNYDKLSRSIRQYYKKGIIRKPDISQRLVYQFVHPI
Particulars: protein: recombinant; tags: N-terminal GST; dsDNA, one strand shown. The method, boiled down:
as §1

A further assay deals with T10, ETV7 (Homo sapiens, UniProt Q9Y603 1-341).
T10 sequence: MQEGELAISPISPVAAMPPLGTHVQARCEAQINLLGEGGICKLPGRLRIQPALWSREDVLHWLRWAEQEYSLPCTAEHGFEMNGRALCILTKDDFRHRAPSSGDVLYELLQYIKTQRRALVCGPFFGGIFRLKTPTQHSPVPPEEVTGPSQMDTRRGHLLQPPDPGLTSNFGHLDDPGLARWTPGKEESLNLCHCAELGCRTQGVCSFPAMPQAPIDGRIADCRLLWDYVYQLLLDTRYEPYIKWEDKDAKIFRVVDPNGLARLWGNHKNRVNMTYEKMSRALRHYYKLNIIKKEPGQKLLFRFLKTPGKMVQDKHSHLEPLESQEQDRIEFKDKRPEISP
Particulars: protein: recombinant; tags: N-terminal GST; dsDNA, one strand shown. The procedure, abridged:
as §1

For a further assay, the target named is T11, ELF5 (Homo sapiens, UniProt Q9UKW6-2 1-255).
T11 sequence: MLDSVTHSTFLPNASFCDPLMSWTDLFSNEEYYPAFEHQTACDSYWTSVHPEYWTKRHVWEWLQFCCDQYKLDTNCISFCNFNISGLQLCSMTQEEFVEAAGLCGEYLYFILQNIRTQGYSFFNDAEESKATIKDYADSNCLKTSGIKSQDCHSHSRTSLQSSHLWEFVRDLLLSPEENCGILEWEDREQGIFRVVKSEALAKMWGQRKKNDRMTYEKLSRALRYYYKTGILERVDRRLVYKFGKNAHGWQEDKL
Particulars: protein: recombinant; tags: N-terminal GST; dsDNA, one strand shown. The method, boiled down:
as §1

A further assay deals with T12, ETV3 (Homo sapiens, UniProt P41162-2 1-143).
T12 sequence: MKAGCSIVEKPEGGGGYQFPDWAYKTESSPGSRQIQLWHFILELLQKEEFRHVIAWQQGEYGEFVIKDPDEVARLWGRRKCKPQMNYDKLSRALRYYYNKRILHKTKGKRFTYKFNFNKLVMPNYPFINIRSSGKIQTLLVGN
Conditions: protein: recombinant; tags: N-terminal GST; dsDNA, one strand shown. The method, boiled down: as §1

Another assay has as its target ETV6 (Homo sapiens, UniProt P41212 1-452). Conditions: protein: recombinant; tags: N-terminal GST; dsDNA, one strand shown. The procedure, abridged: as §1

ETV5, sequence (P41161 whole entry): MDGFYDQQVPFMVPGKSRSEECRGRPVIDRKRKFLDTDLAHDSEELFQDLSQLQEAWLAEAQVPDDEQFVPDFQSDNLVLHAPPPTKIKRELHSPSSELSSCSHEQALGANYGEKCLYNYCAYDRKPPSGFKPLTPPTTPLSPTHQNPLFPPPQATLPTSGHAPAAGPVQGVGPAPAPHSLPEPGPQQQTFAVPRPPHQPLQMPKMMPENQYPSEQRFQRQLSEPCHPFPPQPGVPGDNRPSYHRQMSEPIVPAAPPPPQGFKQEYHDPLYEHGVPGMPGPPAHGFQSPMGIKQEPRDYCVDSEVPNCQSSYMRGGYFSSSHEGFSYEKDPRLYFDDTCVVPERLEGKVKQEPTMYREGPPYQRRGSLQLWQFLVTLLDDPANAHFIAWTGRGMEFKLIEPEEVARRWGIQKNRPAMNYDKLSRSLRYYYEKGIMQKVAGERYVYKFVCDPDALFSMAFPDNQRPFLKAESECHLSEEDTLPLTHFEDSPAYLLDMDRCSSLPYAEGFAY
CRX, sequence (O43186 whole entry): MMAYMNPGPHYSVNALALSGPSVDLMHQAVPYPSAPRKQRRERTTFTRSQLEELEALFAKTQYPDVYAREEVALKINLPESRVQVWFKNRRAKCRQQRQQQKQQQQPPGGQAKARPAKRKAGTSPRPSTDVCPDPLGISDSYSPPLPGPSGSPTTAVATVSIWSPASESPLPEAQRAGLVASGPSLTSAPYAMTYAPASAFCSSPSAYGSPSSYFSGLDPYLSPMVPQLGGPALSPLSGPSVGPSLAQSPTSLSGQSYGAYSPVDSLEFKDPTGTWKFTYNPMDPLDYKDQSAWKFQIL
ETV1, sequence (P50549 whole entry): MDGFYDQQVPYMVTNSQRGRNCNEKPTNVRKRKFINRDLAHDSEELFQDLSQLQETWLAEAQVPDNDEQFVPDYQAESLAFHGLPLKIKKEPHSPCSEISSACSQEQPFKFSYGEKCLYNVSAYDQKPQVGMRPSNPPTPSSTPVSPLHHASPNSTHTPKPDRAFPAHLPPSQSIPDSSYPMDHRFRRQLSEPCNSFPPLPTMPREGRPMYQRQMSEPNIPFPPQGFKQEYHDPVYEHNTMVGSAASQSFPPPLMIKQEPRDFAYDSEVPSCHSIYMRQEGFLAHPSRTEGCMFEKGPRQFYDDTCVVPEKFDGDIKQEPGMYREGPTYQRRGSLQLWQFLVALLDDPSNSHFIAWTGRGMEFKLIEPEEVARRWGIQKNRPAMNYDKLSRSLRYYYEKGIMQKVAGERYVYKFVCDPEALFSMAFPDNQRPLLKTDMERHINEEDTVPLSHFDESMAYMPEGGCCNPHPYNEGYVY
HSF1, sequence (Q00613 whole entry): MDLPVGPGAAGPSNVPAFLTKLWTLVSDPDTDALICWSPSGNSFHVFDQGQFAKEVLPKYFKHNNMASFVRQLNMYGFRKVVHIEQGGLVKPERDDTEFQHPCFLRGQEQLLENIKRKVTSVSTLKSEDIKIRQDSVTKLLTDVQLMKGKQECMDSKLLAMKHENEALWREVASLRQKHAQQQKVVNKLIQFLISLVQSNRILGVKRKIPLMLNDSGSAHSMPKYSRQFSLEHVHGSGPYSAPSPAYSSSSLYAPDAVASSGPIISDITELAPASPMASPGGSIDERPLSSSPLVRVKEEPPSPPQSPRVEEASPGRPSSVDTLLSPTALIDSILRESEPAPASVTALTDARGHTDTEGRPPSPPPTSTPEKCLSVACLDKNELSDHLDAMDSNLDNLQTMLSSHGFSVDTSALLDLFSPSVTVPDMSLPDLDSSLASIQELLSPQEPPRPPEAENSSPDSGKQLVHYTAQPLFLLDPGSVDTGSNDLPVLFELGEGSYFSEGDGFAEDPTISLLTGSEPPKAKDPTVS
ETV6, sequence (P41212 whole entry): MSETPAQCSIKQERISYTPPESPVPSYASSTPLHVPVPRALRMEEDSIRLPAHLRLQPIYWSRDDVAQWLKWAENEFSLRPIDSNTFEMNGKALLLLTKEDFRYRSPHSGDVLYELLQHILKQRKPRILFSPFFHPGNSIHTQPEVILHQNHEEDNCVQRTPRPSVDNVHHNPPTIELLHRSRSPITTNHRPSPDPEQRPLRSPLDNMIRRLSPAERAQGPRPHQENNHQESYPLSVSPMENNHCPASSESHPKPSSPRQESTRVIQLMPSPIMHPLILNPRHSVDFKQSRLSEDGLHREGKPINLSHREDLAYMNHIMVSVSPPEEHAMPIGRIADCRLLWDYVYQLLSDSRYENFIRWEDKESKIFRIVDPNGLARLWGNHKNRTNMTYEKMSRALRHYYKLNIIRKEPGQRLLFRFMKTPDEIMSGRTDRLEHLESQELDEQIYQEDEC

For the sequence TTTCGT, the binding signal in the assay with FEV was 1.35 fold enrichment (6-mer frequency, TF over GST control); with ETV5 it was 1.41 fold enrichment (6-mer frequency, TF over GST control); with HSF1 it was 1.48 fold enrichment (6-mer frequency, TF over GST control); with SPIC it was 1.36 fold enrichment (6-mer frequency, TF over GST control); with ELF4 it was 1.34 fold enrichment (6-mer frequency, TF over GST control); with ELK4, 1.49 fold enrichment (6-mer frequency, TF over GST control). Further, the binding signal with ETV2 is 1.32 fold enrichment (6-mer frequency, TF over GST control); with ELF3, 1.33 fold enrichment (6-mer frequency, TF over GST control); with CRX, 1.43 fold enrichment (6-mer frequency, TF over GST control); with ETV1 it was 1.38 fold enrichment (6-mer frequency, TF over GST control); with ERF, 1.21 fold enrichment (6-mer frequency, TF over GST control); with ETV3L it was 1.46 fold enrichment (6-mer frequency, TF over GST control). Moreover, the binding signal with ETS2 was 1.37 fold enrichment (6-mer frequency, TF over GST control); in the assay with SPDEF, 1.42 fold enrichment (6-mer frequency, TF over GST control); with ETV7 it was 1.34 fold enrichment (6-mer frequency, TF over GST control); with ELF5 it was 1.33 fold enrichment (6-mer frequency, TF over GST control); with ETV3 it was 1.4 fold enrichment (6-mer frequency, TF over GST control); with ETV6, 1.35 fold enrichment (6-mer frequency, TF over GST control).

The record behind these values is PMC7862700, “An all-to-all approach to the identification of sequence-specific readers for epigenetic DNA modifications on cytosine”.
